Compound activity from PubChem BioAssay.
In the library only some 4.7% were active in any assay of this set; here they are far more common.
S2 tox: Viability Counterscreen for Primary qHTS for Inhibitors of ATXN expression; S2 cells (HEK-293 line with an ATXN2-luciferase reporter) viability, CellTiter-Fluor protease fluorescence, 24 h; Potency, µM (highest dose often 56.7 µM), actives largely listed as cytotoxic; actives 0.49% (n = 400,000); further: potency means the concentration at half of the fitted maximal effect; nearly all actives have a fitted effect of over 40% in size
D3 antag: qHTS of D3 Dopamine Receptor Antagonist: qHTS | D(3) dopamine receptor (Homo sapiens), P35462 | D3R cells, DiscoveRx beta-arrestin luminescence, antagonist mode; hits give low values | max response, negative = inhibition, % | actives 2.5% (n = 360,000) | AID 652054, 2013; in the data active means max response below about -50%; inconclusive means no clear call, values can overlap the other calls; further: on the % scale 0 is the no-effect control and ±100 the full control effect
Target sequence (P35462 whole entry, looked up): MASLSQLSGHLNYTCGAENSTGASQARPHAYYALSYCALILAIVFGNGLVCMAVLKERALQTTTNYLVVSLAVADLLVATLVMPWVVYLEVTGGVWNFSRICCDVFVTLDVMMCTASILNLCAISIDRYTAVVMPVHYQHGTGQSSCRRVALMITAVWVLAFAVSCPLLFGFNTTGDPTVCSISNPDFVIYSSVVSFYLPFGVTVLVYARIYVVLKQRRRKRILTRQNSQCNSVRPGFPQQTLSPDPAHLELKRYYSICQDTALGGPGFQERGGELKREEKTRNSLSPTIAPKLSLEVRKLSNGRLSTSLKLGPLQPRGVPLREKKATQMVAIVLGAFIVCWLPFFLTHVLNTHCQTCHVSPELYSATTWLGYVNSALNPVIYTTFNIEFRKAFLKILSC
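Cells expressing the human receptor were seeded at 1500 cells/well, incubated overnight at 37 degrees C in 5% CO2, then exposed to library compounds with dopamine controls for 90 minutes at 37 degrees C before luminescent detection.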
HepG2 tox: qHTS for Inhibitors of TGF-b: Cytotox Counterscreen; HepG2 CAGA-GFP viability, ATP luminescence, 18 h; Potency, µM (titrated, usually from 46.1 µM), inactives show top-dose activity change, negative = cytotoxicity, most hits filed as cytotoxic; actives 0.76% (n = 410,000); further: potency means the concentration at half of the fitted maximal effect
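CellTiter-Glo luminescence gave cytotoxicity after 18 hours at 37 degrees C. The cells were HepG2 CAGA-GFP in 1% FBS DMEM, stimulated with 500 pg/mL TGF-beta after compound addition. %Activity was normalised to no-cell wells (complete cell-killing) and DMSO (no toxicity), and curves were fitted and classified.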
ATXN2 expr inh: Primary qHTS for Inhibitors of ATXN expression; actives 0.72% (n = 360,000); Potency, µM (doses to about 57 µM), for inactives: top-dose activity change, negative = inhibition, usual class: inhibitors; HEK-293 ATXN2-luciferase reporter, luminescence, 24 h; further: potency means the concentration at half of the fitted maximal effect; on the % scale 0 is the no-effect control and ±100 the full control effect; nearly all actives have a fitted effect of over 55% in size
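qHTS (up to 57 uM final) was run with 24 h compound exposure of reporter cells at 37 °C. Each well was multiplexed: SteadyGlo luminescence measured ATXN2-luciferase expression after a fluorogenic Gly-Phe-AFC viability readout (25 uM final).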
DRD3 agonist: qHTS of D3 Dopamine Receptor Agonist: qHTS | D(3) dopamine receptor (Homo sapiens), P35462 | D3R DiscoveRx beta-arrestin cells, luminescence, 90 min | max activation, % | actives 0.58% (n = 410,000); in the data active means max activation above about 30%; further: 0% is about no effect
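Agonist mode: compounds and dopamine controls were applied to plated cells for 90 min at 37 degrees C after an overnight attachment at 1500 cells/well. Luminescent read-out followed 30 - 60 minutes at room temperature with DiscoveRx detection reagent.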
TGFb SMAD3 inh: qHTS for Inhibitors of TGF-b; HepG2 CAGA-GFP TGF-b/SMAD3 reporter, GFP fluorescence, 18 h; TGF-beta stimulated, 500 pg/mL final; Potency, µM (highest dose often 46.1 µM), for the others: top-dose activity, negative = inhibition, usual class: inhibitors; actives 1.2% (n = 410,000); AID 588855, 2011; further: potency means the concentration at half of the fitted maximal effect; on the % scale 0 is the no-effect control and ±100 the full control effect; nearly all actives have a fitted effect of over 65% in size
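Using HEPG2 CAGA-GFP reporter cells at 1000 cells/well, we pinned test compounds, stimulated with recombinant TGF-beta (500 pg/mL final) and measured total well GFP after 18 h.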
Starred values were filed as active, the others as inactive; i = inactive; ? = inconclusive; nt = not tested or not shown. Unless noted, the call rests on the fitted dose curve; in most records, active means well fitted curve in the direction sought with a large enough effect; inconclusive means small, poorly fitted or top-dose-only effect, or another doubt; inactive means no such curve, though single readings can be large; an effect the other way counts as inactive or inconclusive.

SMILES | S2 tox | D3 antag | HepG2 tox | ATXN2 expr inh | DRD3 agonist | TGFb SMAD3 inh
CCN(Cc1ccccc1)c1cc2c(c3c1ccn3C)C1CCC2C1 (stereo unspecified) | i | -55* | -32% | 12% | -13 | ?
COc1ccc(C)cc1NS(=O)(=O)c1cccc2nonc12 | i | -52* | 5% | 3% | 2 | 6%
O=C(CNC1=NCCS1)c1c[nH]c2ccccc12 | nt | nt | -12% | nt | nt | -2%
O=[N+]([O-])c1ccc(N=Nc2c(Cl)cc(O)cc2Cl)cc1 | ? | -13 | 3.2µM* | nt | -1 | 1.1µM*
COc1ccccc1N1CCN(CCC(=O)Nc2cccc(Cl)c2)CC1 | i | -124* | -26% | -30% | -13 | -14%
COC(=O)[C@@H]1CCCN1Cc1ccc2c(c1)CN(Cc1ccccc1C)CCO2 | i | nt | nt | nt | nt | nt
CCN(CC)S(=O)(=O)c1ccc(N/N=C/c2cc(OC)ccc2O)nc1 | i | 12 | -22% | 3.2µM* | 2 | -14%
O=C(Nc1ccc(Br)cc1)Nc1nc2c(s1)CCCCCC2 | i | nt | 5% | 4% | -15 | 18%
CCOc1ccc(N2C(=O)c3[nH]nc(-c4ccc(OC)cc4)c3C2c2cccs2)cc1 (stereo unspecified) | 18µM* | nt | -28% | ? | 14 | ?
CCN(CC)CCNC(=O)CSc1nc2nc(C)c(Cc3ccccc3)c(C)n2n1 | i | nt | -4% | 1% | 8 | 0%
COCCNc1nc(Oc2cccc3ccccc23)c2sccc2n1 | i | -5 | -4% | 2% | 54* | -21%
COc1ccccc1N1CCN(Cc2ccc(O)c3ncccc23)CC1 | ? | -105* | -57% | 3.5µM* | -87 | ?
N#Cc1c(NC(=O)CCN2C(=O)c3ccccc3C2=O)oc(-c2ccccc2)c1-c1ccccc1 | i | -85* | -6% | -10% | -6 | 5%
O=C1c2ccccc2NC(c2ccccc2OCc2ccccc2)N1Cc1ccco1 (stereo unspecified) | nt | nt | -30% | nt | nt | ?
O=C(COc1ccc(Cl)cc1)N/N=C/c1cccc2cccnc12 | i | 7 | 6% | 25µM* | 2 | ?
COc1ccc(NC(=O)C2CCN(S(=O)(=O)c3ccc(C)cc3)CC2)cc1OC | i | -3 | 0% | 3% | -3 | 1%
CC/C(=N\NC(=O)OC)c1ccc(OC(F)F)cc1 | i | -18 | 10µM* | -20% | 0 | 3%
CC(C)(C)Nc1nc2cc([N+](=O)[O-])ccc2o1 | i | -8 | -4% | nt | -13 | -2%
COc1ccc2[nH]c3c(c2c1)CCN1C(=O)C(CC(=O)NCCC2=CCCCC2)C[C@H](C(=O)N2CCCCC2)[C@@]31CCc1ccccc1 (stereo partly specified) | i | -9 | -27% | 3% | -1 | -7%
c1ccc(-c2ccccn2)nc1 | i | -12 | 2% | -6% | 13 | 0%
OC(C#CCN1CCCCC1)(c1ccccc1)c1ccccc1 | i | -79* | 1% | 15% | -22 | -3%
O=c1/c(=C/c2ccco2)sc2n1CN(c1cccc(Br)c1)CN=2 | i | -61* | -7% | -9% | 1 | 9%
COc1cccc(C(=O)N2CCN(C3CCCCC3)CC2)c1 | i | -12 | -12% | -30% | -12 | -2%
COc1ccc(CNS(=O)(=O)c2cc(C(=O)Nc3cc(Cl)cc(Cl)c3)ccc2F)cc1 | nt | nt | 10µM* | nt | -5 | 7.1µM*
Cc1nc2c(OCCC3CCCCC3)cccn2c1N(C)C(=O)CCC1CCCC1 | ? | -67* | 18µM* | ? | -16 | 16µM*
SMILES | S2 tox | D3 antag | HepG2 tox | ATXN2 expr inh | DRD3 agonist | TGFb SMAD3 inh
O=C1C(=O)C(c2ccccc2)C(=O)C1c1ccccc1 (stereo unspecified) | i | -20 | -2% | 2% | 87* | 7%
CC1(C)Cc2c(c(N3CCOCC3)nc3snc(N)c23)CO1 | ? | -19 | -47% | -16% | -7 | 10µM*
CCc1ccc(-n2c(=O)c3c4c(sc3n(CC(=O)NCCCOC)c2=O)CCCC4)cc1 | i | nt | -6% | -4% | -15 | 0%
COc1ccc(OC)c(NC(=O)c2c(NCc3ccc(N(C)C)cc3)sc3c2CCCC3)c1 | 22µM* | nt | -51% | ? | 2 | 0%
CCN(CC)S(=O)(=O)c1ccc(NC2CCN(Cc3ccccc3)CC2)nc1 | i | -20 | -5% | -17% | -14 | -6%
CC1=NNC(=O)/C1=C\c1cn(-c2ccccc2)nc1-c1cccs1 | 3.2µM* | ? | 7.9µM* | nt | -2 | 5.6µM*
CCCCN1CC(c2nc3ccccc3n2CCCCOc2cc(C)ccc2C)CC1=O (stereo unspecified) | ? | nt | -92% | ? | -10 | ?
Cc1ccc(NC(=O)c2cnn3c2NC(=C2CC2)C=C3C(F)F)cc1 | nt | nt | 10% | nt | nt | 18%
CCN1C(=O)[C@H]2[C@@H](c3ccc(-c4ccccc4)c(OC)c3)N[C@@](CC(C)C)(C(=O)OC)[C@H]2C1=O | i | -51* | -29% | -15% | -31 | -4%
COc1ccc(Cn2c(C(=O)O)c(CNCc3cccs3)c3ccc(C)cc32)cc1 | 5µM* | nt | -41% | ? | 1 | ?
COC(=O)c1ccccc1COc1cccn2c(N(C)CC3CC3)c(C)nc12 | ? | -5 | -12% | -24% | -9 | -1%
COCCc1ccc(OCC2CO2)cc1 (stereo unspecified) | i | nt | nt | 7% | nt | nt
CCn1nc(C)c2c(-c3ccccc3)cc(=O)n(C(C)C(=O)NCc3cccc(OC)c3)c21 (stereo unspecified) | i | nt | 1% | -13% | -6 | -34%
O=C(c1n[nH]c(=O)c2ccccc12)N1CCOCC1 | i | -59* | 5% | 7% | -6 | 11%
Cc1ccc(Cl)cc1-n1ncc2c(NC3CCCCCC3)ncnc21 | ? | nt | -33% | ? | -28 | 11µM*
O=C1C(=O)C(c2ccc(O)cc2O)Oc2cc(O)cc(O)c21 (stereo unspecified) | nt | nt | -1% | nt | nt | -3%
CCCCSc1nnc2nc(C)cc(C)n12 | i | -58* | -17% | 22% | 4 | 3%
O=C(Nc1ccc(CN2CCOCC2)cc1)c1ccc(-c2ccc(Br)cc2)o1 | ? | 14 | 10µM* | ? | 18 | ?
